# Source: PubChem BioAssay (NCI)
# This is part of a sample that, as a whole, favours compounds with a hit. Of some 83,000 tested, about 20% had one in any assay.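 Cell lines were cultured in 96-well plates, exposed to a single compound concentration, and assessed for percent growth 48 hours later.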 A number with no mark means an inactive call. Active and inactive are the calls of the source. The calls were made as follows: active = growth percent below 10; inactive = the rest.
# How the values were obtained:
# Assay in all cases: NCI-60 one-dose screen, 48 h (100 = growth as untreated, 0 = no growth, -100 = all killed)
# Conditions in all cases: 10 µM unless noted
# [1] = test system: SR leukemia
# [2] = test system: RPMI-8226 leukemia
# [3] = test system: OVCAR-8 ovarian
# [4] = test system: OVCAR-5 ovarian
# [5] = test system: OVCAR-4 ovarian
# [6] = test system: SK-OV-3 ovarian
# [7] = test system: IGROV1 ovarian
# [8] = test system: OVCAR-3 ovarian
# [9] = test system: HS 578T breast
# [10] = test system: NCI/ADR-RES ovarian
# [11] = test system: T-47D breast
# [12] = test system: BT-549 breast
# [13] = test system: MDA-MB-435 melanoma
# [14] = test system: SW-620 colon
# [15] = test system: MCF7 breast
# [16] = test system: HCT-116 colon
# [17] = test system: HCC-2998 colon
# [18] = test system: KM12 colon
Structure (SMILES),growth [1],growth [2],growth [3],growth [4],growth [5],growth [6],growth [7],growth [8],growth [9],growth [10],growth [11],growth [12],growth [13],growth [14],growth [15],growth [16],growth [17],growth [18]
C=C1C(=O)O[C@H]2[C@H]1CC/C(CNC(=O)/C=C/c1cccc(OC)c1)=C\CC[C@@]1(C)O[C@@H]21,8.06% (active),2.73% (active),3.77% (active),39.8%,19.4%,86%,20.6%,-62.6% (active),73.1%,82.6%,-4.32% (active),-12.3% (active),16.7%,-61.9% (active),-7.47% (active),-62.2% (active),36.5%,80%
O=C(CCN1CCCC1)Nc1ccc2c(NCc3ccccc3)c3ccccc3nc2c1,-14.8% (active),-35.3% (active),4.52% (active),14.8%,-13.8% (active),-10.9% (active),3.89% (active),-33.4% (active),-10.7% (active),72.5%,-5.83% (active),16.8%,-5.11% (active),-20.4% (active),-5.67% (active),-15.5% (active),-37.4% (active),-2.03% (active)
Cc1cccc(NC(=O)Nc2ccc(-n3cnc4cc(-c5ccc(O)cc5)ccc43)cc2)c1,19.7%,12.4%,17.6%,76.8%,27.4%,60.3%,33.2%,20.4%,82%,39.5%,4.01% (active),70.8%,25.9%,29.6%,16.9%,16.1%,63.6%,13%
Cn1cc(CC2CC(=O)N(c3ccccc3)C2=O)sc1=NC(=O)c1ccccc1 (stereo unspecified),96%,105%,104%,95.2%,103%,97.1%,93.1%,99.2%,89.8%,97.5%,91.1%,87.2%,101%,94.5%,99.2%,96.9%,100%,98.6%
CCCCC[n+]1ccc(SCC(=O)N(C)c2ccc(Oc3ccccc3)cc2)c2ccccc21,84.5%,66.2%,98.4%,105%,92.6%,101%,117%,90.9%,109%,104%,68.5%,130%,98.1%,86.4%,95.7%,92.8%,100%,102%
CCCCCN1C=C/C(=C\C(=O)N(C)c2ccc(OC(F)(F)F)cc2)c2ccccc21,100%,94.7%,95.3%,100%,87.6%,90.6%,93.2%,105%,90.5%,105%,88.3%,109%,105%,98.1%,88.7%,74.3%,106%,102%
ClC1=C(Br)C(Br)(Br)C(=C(Br)Br)C1(Br)Br,44%,73.1%,85.1%,110%,99.1%,118%,102%,75%,103%,110%,73.6%,113%,107%,54%,76.8%,79.9%,115%,101%
O=C(N/N=C/c1cc2ccccc2n2nnnc12)Nc1ccccc1,87.4%,101%,103%,106%,108%,112%,112%,111%,109%,105%,108%,114%,102%,107%,92.3%,113%,108%,104%
CCCCOc1ccc(/C(C)=N/Nc2cc(C)nc3ccc(Br)cc23)cc1,-8.75% (active),57.9%,88.4%,113%,101%,89.4%,85.7%,101%,96.6%,99.2%,85.5%,107%,92.8%,5.89% (active),21.3%,27.7%,45.8%,62.9%
COc1cccc(C(=O)NNc2nc(Cl)nc(N3CCN(C(c4ccccc4)c4ccccc4)CC3)n2)c1,-23.8% (active),88%,71.1%,97.3%,72.2%,96%,2.85% (active),10.5%,91.6%,88%,83.3%,81.6%,97.2%,33.9%,88%,39.2%,64%,90.2%
NC(=S)N1N=C(c2ccccc2)CC1c1cn(-c2ccccc2)nc1-c1ccc(OCc2ccccc2)cc1 (stereo unspecified),109%,90.9%,96.4%,104%,109%,112%,113%,110%,96.3%,112%,95.2%,113%,109%,106%,97.3%,88.5%,103%,99.5%
C=C(C)[C@@H]1CC[C@]2(C(=O)N3CCN(C)CC3)CC[C@]3(C)[C@H](CC[C@@H]4[C@@]5(C)CC[C@H](O)C(C)(C)[C@@H]5CC[C@]43C)[C@@H]12,-19.9% (active),-40.1% (active),-55% (active),-13.8% (active),-79.6% (active),125%,-72.6% (active),-94% (active),-46.1% (active),-42.7% (active),-73.8% (active),-51.8% (active),-82.1% (active),-74.8% (active),-79.6% (active),-98.3% (active),-85.3% (active),-80.7% (active)
O=[N+]([O-])CC(c1ccccc1)c1c[nH]c2ccccc12 (stereo unspecified),20.2%,50.7%,52.7%,79.4%,91.5%,96.3%,53.7%,42.4%,64%,26%,45.1%,56.6%,-14.6% (active),27.9%,29.9%,32.7%,77.2%,43.6%
C=CC(=O)N[C@@H](/C=C/C(=O)OCC)Cc1ccc(-c2cc(Cl)cc(Cl)c2)cc1,7.26% (active),-2.44% (active),16.8%,55.8%,10.7%,26.7%,36.2%,13.5%,40.3%,8.7% (active),-4.93% (active),4.23% (active),1.71% (active),11.7%,4.06% (active),11.1%,41.6%,24.2%
COc1ccc(Cc2cnc(NC(=O)c3ccc4c(c3)OCCO4)s2)cc1,3.32% (active),15.8%,16.9%,26.1%,41.2%,33.4%,20.2%,6.58% (active),31.7%,-1.17% (active),42.8%,43.6%,4.11% (active),31.4%,9.58% (active),7.75% (active),18.8%,10.3%
O=c1c2c(c(=O)n1O)c1c3ccc[nH]c3nc1c1nc3[nH]cccc3c12,32.2%,93.9%,67.1%,103%,78.7%,89.2%,63%,98.3%,83.3%,89.6%,60.7%,80.9%,96.3%,62.4%,73.5%,72.7%,84.9%,97.1%
O=S(=O)(NCCNc1nccc(-c2c(-c3cccc(F)c3)nc3sccn23)n1)c1ccccc1,29.3%,43.5%,33.9%,79.6%,40%,57.2%,4.9% (active),58.9%,55.5%,46.3%,18.8%,50.4%,17.4%,44.5%,21.7%,22.7%,66.4%,28.8%
